From PubChem BioAssay AID588689 (Southern Research Specialized Biocontainment Screening …, 2011)
In all, about 340,000 compounds went through this assay and about 1,000 (0.29%) were called active. Rule as the data show it: inconclusive = inhibition above about 29% without an active follow-up result; inactive = below that. Not all results are given here. Entries with a potency or affinity are not part of this list.

Target: Genome polyprotein (Dengue virus type 2 (strain 16681-PDK53)) (UniProt P29991)
Experiment: flavivirus cap methylation enzyme inhibition – biochemical, confirmation dose response, primary screen (AID 588689)
Conditions: Dengue-2 NS5 methyltransferase capping enzyme assay, at 25 µM, stronger effect = higher value
[1] = measured here: pilot screen replicate inhibition

Row | Structure (SMILES) | inhibition | inhibition [1] [%]
1 | COc1ccccc1N(C(C)=O)c1nc(C)cc(C)c1C#N | -9.48% (inactive) | –
2 | CC(=O)N(C1=C(O)c2ccccc2C(=O)C1=O)C1CCCCC1 | 4.86% (inactive) | –
3 | COc1ccccc1N(/N=C1\Sc2ccccc2C1=O)C(C)=O | 0.77% (inactive) | –
4 | CC(=O)N(c1ccccc1)C1CCCC1 | -5.78% (inactive) | –
5 | CC(=O)N(C1=C(N)C(=O)c2ccccc2C1=O)c1ccccc1 | -4.08% (inactive) | –
6 | CC(=O)N(C1=C(N2CCOCC2)C(=O)c2ccccc2C1=O)c1ccc(C(=O)O)cc1 | 24.1% (inactive) | –
7 | CC(C)CCCN1C(Nc2ccccc2)=NC[C@@H]1C | -8.02% (inactive) | –
8 | O=C(COC(=O)/C=C/c1ccc(C(F)(F)F)cc1)NCc1ccco1 | 1.3% (inactive) | –
9 | COc1ccccc1NC(=O)CN1C(=O)COc2ccc(S(=O)(=O)N3CCCCCC3)cc21 | -3.55% (inactive) | –
10 | COc1cccc(C(=O)Nn2c(-c3cccs3)nc3ccccc3c2=O)c1OC | -3.56% (inactive) | –
11 | O=C(NCc1ccccn1)c1ccc(Cn2cc(C(F)(F)F)ccc2=O)cc1 | -5.74% (inactive) | –
12 | Cn1c(=O)c2c(ncn2CC(=O)N2CCc3ccccc3C2)n(C)c1=O | -0.55% (inactive) | –
13 | CCc1ccc([C@@H]2CC=C(C(=O)O)[C@H](c3ccccc3)N2S(=O)(=O)c2ccc(C)cc2)cc1 | 15.1% (inactive) | –
14 | Cc1ccc([C@H]2C(C(=O)O)=CC[C@@H](c3ccc(Cl)cc3)N2S(=O)(=O)c2ccc(C)cc2)cc1 | 23.2% (inactive) | 7.95
15 | CCCC[C@@H]1C=C(C(=O)O)[C@H](c2ccc(Cl)cc2)N1S(=O)(=O)c1ccc(C)cc1 | 9.27% (inactive) | 1.23
16 | Cc1ccc(S(=O)(=O)N2[C@@H](c3ccccc3)C(C(=O)O)=CC[C@H]2c2ccc(Cl)cc2)cc1 | 13.2% (inactive) | –
17 | CCCCC[C@@H]1C=C(C(=O)O)[C@H](c2ccc(C)cc2)N1S(=O)(=O)c1ccc(C)cc1 | 10.4% (inactive) | –
18 | CCc1ccc([C@@H]2CC=C(C(=O)O)[C@H](c3ccc(F)cc3)N2S(=O)(=O)c2ccc(C)cc2)cc1 | 15.9% (inactive) | –
19 | Cn1ncc([N+](=O)[O-])c1C(=O)Nc1cccc2ccccc12 | -4.99% (inactive) | –

Row | Structure (SMILES) | inhibition | inhibition [1] [%]
20 | CC(C)CN(C(=O)COC(=O)CCCc1c[nH]c2ccccc12)c1c(N)n(Cc2ccccc2)c(=O)[nH]c1=O | 1.62% (inactive) | –
21 | Clc1ccc(OCCn2cnc(Cl)c2Cl)cc1 | 2.87% (inactive) | –
22 | Cc1cccn2cc(CCNC(=O)c3ccc(Br)o3)nc12 | 3.48% (inactive) | –
23 | O=C1COCCOCCOCCOCC(=O)NCCN1 | -2.15% (inactive) | –
24 | CCOC(=O)C1=CN(Cc2ccco2)S(=O)(=O)N(C)C1c1ccc(C(F)(F)F)cc1 (centres undefined) | -11.6% (inactive) | -0.605
25 | O=C(CSc1nnc(Cc2ccccc2)o1)NCCN1C(=O)CSC1=O | -7.38% (inactive) | –
26 | CCc1ccc(/C=C(/C#N)C(N)=S)s1 | 0% (inactive) | –
27 | CCCCc1ccc(/C=C(\C#N)C(N)=S)s1 | 0% (inactive) | –
28 | Cc1ccc(N2C(=O)CC(Nc3ccc(Cl)c(S(=O)(=O)N(C)C)c3)C2=O)c(C)c1 (centres undefined) | -11.6% (inactive) | –
29 | Cc1ccc(S(=O)(=O)NCCOCCNS(=O)(=O)c2ccc(C)cc2)cc1 | -4.78% (inactive) | –
30 | CC(/C=C1\SC(=S)N(CCC(=O)Nc2ccc(O)cc2)C1=O)=C\c1ccccc1 | 1.3% (inactive) | –
31 | CC(/C=C1\SC(=S)N(CC(=O)N2CCN(c3ccccc3)CC2)C1=O)=C\c1ccccc1 | -0.73% (inactive) | –
32 | CCC(C(=O)O)N1C(=O)/C(=C/c2cccn2C)SC1=S (centres undefined) | -25.5% (inactive) | –
33 | CC(C)C(C(=O)O)N1C(=O)/C(=C/c2cccn2C)SC1=S (centres undefined) | -19.5% (inactive) | –
34 | CC(/C=C1\SC(=S)N(NC(=O)c2ccncc2)C1=O)=C\c1ccccc1 | 21.6% (inactive) | –
35 | CC(C)C(C(=O)O)N1C(=O)/C(=C/C=C/c2ccco2)SC1=S (centres undefined) | 42.9% (inactive) | –
36 | CC(/C=C1\SC(=S)N(CC(=O)O)C1=O)=C\c1ccccc1 | 26% (inactive) | –
37 | CCOC(=O)c1c(C)[nH]c(C(=O)OCC(=O)NC2(C#N)CCCCC2)c1C | -11.6% (inactive) | –
38 | O=c1n(Cc2ccccc2F)c2ccccc2n1Cc1ccccc1F | -3.2% (inactive) | –

Row | Structure (SMILES) | inhibition | inhibition [1] [%]
39 | FC(F)(F)c1ccccc1/C=N/n1c(C2CCCCC2)n[nH]c1=S | 10.6% (inactive) | –
40 | COc1ccc(N=C2SC(C(=O)O)CC(=O)N2C)cc1 (centres undefined) | 0.68% (inactive) | –
41 | COc1cccc(NC(=O)CN(C)C(=O)c2cccc(S(=O)(=O)N3CCN(c4ccccc4)CC3)c2)c1 | -6.1% (inactive) | –
42 | O=C(COc1ccc(S(=O)(=O)N2CCCCC2)cc1)NCC1CCCO1 (centres undefined) | -5.9% (inactive) | –
43 | Cc1nnc(NCCc2ccccc2)c2ccccc12 | -6.68% (inactive) | –
44 | O=C(/C=C/c1cccc([N+](=O)[O-])c1)OCC(=O)N1CCN(C(=O)c2ccco2)CC1 | 0.39% (inactive) | –
45 | COc1cccc(NC(=O)C2CCCN2C(=O)Nc2ccccc2F)c1 (centres undefined) | -4.94% (inactive) | –
46 | Oc1ccc2ccccc2c1CN1CCN(C/C=C/c2ccccc2)CC1 | -14.3% (inactive) | –
47 | O=C(O)c1ccc(N2C(=O)/C(=C/C=C/c3ccccc3)SC2=S)cc1 | 16% (inactive) | –
48 | CC(/C=C1\SC(=S)N(CCCC(=O)Nc2ccc(C(=O)O)cc2)C1=O)=C\c1ccccc1 | 11.7% (inactive) | –
49 | COc1ccc(NC(=O)CN(C)C(=O)c2cccc(S(=O)(=O)N3CCN(C)CC3)c2)cc1 | -5.07% (inactive) | –
50 | CCOC(=O)c1c(NC(=O)C2C3C=CC(C3)C2C(=O)O)sc2c1CCCC2 (centres undefined) | 4.37% (inactive) | –
51 | CCOC(=O)c1c(NC(=O)C2C3C=CC(C3)C2C(=O)O)sc2c1CCC(C)C2 (centres undefined) | -2.91% (inactive) | –
52 | CCOC(=O)c1c(NC(=O)C2C3CCC(O3)C2C(=O)O)sc2c1CCC(CC)C2 (centres undefined) | 4.42% (inactive) | –
53 | CCOC(=O)c1c(NC(=O)C2C3C=CC(C3)C2C(=O)O)sc2c1CC(C)CC2 (centres undefined) | 7.29% (inactive) | –
54 | COc1cc2c(cc1OC)C(C(N)=O)NCC2 (centres undefined) | 0.81% (inactive) | –
55 | O=C(CN1CCN(c2ccccc2F)CC1)c1ccc(O)c(O)c1 | 6.62% (inactive) | –
56 | CNS(=O)(=O)c1cccc(C(=O)OCC(=O)Nc2ccc(OC)cc2[N+](=O)[O-])c1 | 6.24% (inactive) | –
